Hits are enriched below; roughly 4% of the tested compounds scored in any of these assays.
MITF TRPM1 HTS: increases MITF-driven TRPM1 promoter luciferase signal | SK-MEL-5 TRPM1-promoter luciferase, 24 h; % of positive control, neutral wells = 0 | activation, % at 12.5 µM | 0.75% of 300,000 active | AID 588334;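 active = mean activation of at least 80% with every replicate also reaching 80%; inconclusive = mean reaches 80% but some replicate falls short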;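 also: 0% = neutral control wells and 100% = parthenolide positive control wells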
EBV LMP1 NFkB: Epstein-Barr LMP1 NF-kappaB reporter inhibition. inhibition, % at 12.5 µM. LMP1-induced NF-kappaB luciferase reporter cells, luminescence. 0.69% of 350,000 active; in the data active = inhibition above about 41%; inconclusive = no clear call, values can overlap the other calls;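 also: 0% = neutral control wells and 100% = reference inhibitor control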
MITF TRPM1 inh: MITF TRPM1 promoter inhibition in SK-MEL-5 cells. SK-MEL-5 TRPM1 promoter luciferase, 24 h. inhibition, % at 12.5 µM. 0.83% of 330,000 active;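 active = mean inhibition across replicates of 60% or more, whatever share of single replicates reaches that level; inconclusive = some that reach 60%, reason not given; inactive = mean inhibition across replicates below 60%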
C2C12 statin: suppressors of simvastatin-induced myotoxicity in C2C12 myotubes. ATP luminescence, 48 h; scaled: DMSO 0, geranylgeraniol control 100. rescue of ATP level, % at 7.49 µM. 0.78% of 330,000 active. AID 602340;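 active = mean ATP rescue above about 67%, or every replicate alone reaching that limit, limit read from the data, passing the limit was not always enough; inconclusive = no clear call, values can overlap the other calls; inactive = mean under the limit and some replicate under it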;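 also: myotubes were challenged with 10 µM simvastatin during compound exposure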
Wnt bcat act: activators of Wnt/beta-catenin signaling; AID 743398; 1.2% of 300,000 active; activation, % at 9.35 µM; Wnt/beta-catenin reporter cell assay, activator, plate reader; in the data active = activation above about 30%, passing the limit was not always enough; inconclusive = no clear call, values can overlap the other calls;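 also: 0% = neutral control wells and 100% = positive control wells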
esBAF inh: blocks esBAF chromatin remodeling in mouse ES cells. 2% of 350,000 active. AID 602393. Bmi1-luciferase knock-in reporter, 24 h; 100% = twice the neutral-well signal. reporter increase, % at 12.5 µM; in the data active = activation above about 40%; inconclusive = no clear call, values can overlap the other calls;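 also: 0% = median of the plate's neutral control wells and 100% = double that signal; a rise in the Bmi1 reporter signal indicates esBAF inhibition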
An asterisk follows results filed as active; ? = inconclusive; · = no result given; ! = repeats disagree.

SMILES	MITF TRPM1 HTS	EBV LMP1 NFkB	MITF TRPM1 inh	C2C12 statin	Wnt bcat act	esBAF inh
Cc1nc(NC(=O)c2csc3ccccc23)sc1C	30	-33	-27	9	42*	-3
O=C(Nc1nnc(-c2ccccc2)s1)c1ccccc1F	·	-35	·	-5	24	70*
CCCCOc1ccc(NC(=O)c2cnc(C)cn2)cc1	33	-18	-34	-2	15	58*
CCCCn1c(-c2ccc(F)c(F)c2)nc2cc3[nH]c(=O)c(C(C)C)nc3cc21	3	1	-3	13	10	-1
O=[N+]([O-])c1ccc(N/N=C/c2ccc(OCc3cccc4ccccc34)cc2)nc1	22	-7	-18	·	-2	·
CCOc1ccc(C(=O)N(CC)CC(=O)Nc2ccc3c(c2)OCCO3)cc1	·	-10	·	4	-3	?
CSc1ccc(S(=O)(=O)NC(C)c2ccccc2)cc1 (stereo unspecified)	-2	3	2	·	-1	·
COc1cccc(/C=N/NC(=O)CN(C)S(=O)(=O)c2ccccc2)c1OC	42	-14	-41	-1	13	56*
CSc1ccccc1OCc1cc(C(=O)NC(C)c2cnn(C)c2)no1 (stereo unspecified)	70	-13	-63	1	14	54*
O=C(NC(=S)Nc1ccccc1Br)c1ccc2c(c1)OCO2	110*	-17	-103	·	2	·
O=Cc1cn(-c2ccccc2)nc1-c1ccccc1	47	-2	-42	-17	16	39
CCOc1cc(C(=O)Nc2cccc3ncccc23)cc(OCC)c1OCC	-6	1	7	107*	-1	2
Cn1c(SCc2ccc(F)cc2)nnc1-c1cccs1	86*	-6	-95	·	22	·
Oc1c(N=NC(=S)Nc2ccccc2F)c2ccccc2n1Cc1ccc(F)cc1	9	51*	-3	·	-1	·
Cc1ccc(NC(=O)c2noc3c2CCc2ccccc2-3)cc1	·	-42	-37	·	42*	60*
N/C(=N\NC(=O)Nc1ccc(Cl)cc1)c1ccccn1	49	-9	-43	3	26	47*
C[C@@H](NC(=O)C[C@@H]1CC[C@@H]2[C@@H](COc3ccc(NC(=O)C4CCOCC4)cc3C(=O)N2C)O1)c1ccccc1	·	·	·	-4	·	-1
COc1cc(SC)ccc1C(=O)OCC(=O)NCCNC(=O)COC(=O)c1ccc(SC)cc1OC	-4	4	4	4	2	-5
Cc1ccc(N=c2c([N+](=O)[O-])nn(-c3ccccc3)n2O)c(C)c1	21	-54	-20	20	-3	67*
O=C(Nc1nc2cc3c(cc2s1)OCCO3)c1ccco1	-63	68*	?	-18	7	-76
COCCN1C(=O)Cc2c1nc(N)c1c(N)nc(N3CCN(c4ccc(F)cc4)CC3)c(C#N)c21	0	-10	1	6	4	7
Cc1cc(C(=O)CN2C(=O)NC(CCS(C)(=O)=O)C2=O)c(C)n1C1CC1 (stereo unspecified)	-6	7	6	-16	-5	-4
Cc1c(C(=O)Nc2c(F)cccc2F)sc2ncn(CC(=O)N3CCCCC3)c(=O)c12	1	-5	2	-11	-2	-5
O=C(Cn1ccsc1=NC(=O)C(F)(F)F)c1ccccc1	79	-16	-77	-22	·	49*
COc1cc2nn(-c3ccccc3N)nc2cc1OC	·	-9	·	·	42*	·
SMILES	MITF TRPM1 HTS	EBV LMP1 NFkB	MITF TRPM1 inh	C2C12 statin	Wnt bcat act	esBAF inh
C[C@H](CO)N1C[C@H](C)[C@@H](CN(C)Cc2ccc(C(F)(F)F)cc2)Oc2ccc(NC(=O)Nc3cccc4ccccc34)cc2CC1=O	·	·	·	44	·	7
Cc1ccc(S(=O)(=O)N2CCN(C)CC2)cc1-c1nnc2c3ccccc3c(C)nn12	·	-6	-2	-23	-6	-1
O=C(OCCc1ccccc1)c1cc(O)c(O)c(O)c1	42	2	-47	14	51*	-9
CC(=O)O[C@@H]1[C@H]2[C@@H](C[C@@H](C)[C@@H]3CCC(=O)[C@@]13C)OC(=O)[C@@H]2C	2	4	-2	3	3	0
COc1ccccc1NC(=S)NC1CC2CCC1C2 (stereo unspecified)	3	3	-2	126*	-2	3
Cc1c(Cl)cccc1NC(=O)Nc1cc(C(C)(C)C)nn1C	·	36	5	·	-10	·
CCOCCCn1cnc2c3cc(F)ccc3n(C)c2c1=O	29	57*	-22	-11	1	12
C=CCn1c(N)c(C(=O)NCCC2=CCCCC2)sc1=S	63	-31	-70	18	10	47*
Cc1ccc(C(=O)Nc2nnc(S(=O)(=O)N3CCOCC3)s2)cc1	·	-1	·	20	2	8
COc1ccc(C(c2nnnn2Cc2ccccc2)N2CCN(C/C=C/c3ccccc3)CC2)cc1 (stereo unspecified)	·	·	·	4	-1	-1
O=C(C[C@@H]1CC[C@@H]2[C@H](COC[C@H](O)CN2S(=O)(=O)c2ccc(Cl)cc2)O1)N[C@H]1CCN(Cc2ccccc2)C1	·	·	·	-9	·	-1
COc1ccc2c(c1)C(=NN)c1cc(OC)ccc1-2	-5	-1	4	5	·	43*
Nc1c(C(=O)Nc2ccc3c(c2)OCCO3)nnn1Cc1ccc(F)cc1	116*	-56	-114	4	26	96*
CCN(CC)C(C(=O)Nc1ccc2c(c1)OCO2)c1ccccc1 (stereo unspecified)	15	0	-15	·	-1	·
O=C(O)c1cccc(NC(=S)NC(=O)c2ccc(-c3ccccc3)cc2)c1	-1	-16	-6	·	12	·
COc1cc(SC)ccc1C(=O)NCCc1ccccc1	79	-27	-77	5	·	34
O=C(Nc1nnc(-c2cccs2)s1)c1cccc(F)c1	32	-16	-30	4	39*	60*
Cc1cccc(/C(N)=N/OC(=O)c2ccc(Br)o2)c1	58	-28	-57	·	46*	·
Cn1c(=NC(=O)CCS(=O)(=O)c2ccccc2)sc2cc(F)ccc21	-42	9	43	11	-7	4
CCCC1C(=O)Nc2ccccc2N1C(=O)c1ccc(C(C)(C)C)cc1 (stereo unspecified)	-6	1	5	6	-1	13
COc1ccccc1NC(=O)Nc1nnc(C(C)c2ccccc2)s1 (stereo unspecified)	11	-3	-9	19	-1	53*
OCc1ccc(O)c2ncccc12	-59	-14	?	6	·	0
